Data from ChEMBL document CHEMBL1961873, “Compounds: GSK PKIS; Assays: Nanosyn kinase panel” (2012).

How the values were obtained:
[1] = target: T1, Mitogen-activated protein kinase 12 (Homo sapiens) (UniProt P53778); conditions: at 1 µM;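 further: values are averaged p38gamma kinase inhibition readings, compounds tested at 1 µM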
T1 sequence (whole entry): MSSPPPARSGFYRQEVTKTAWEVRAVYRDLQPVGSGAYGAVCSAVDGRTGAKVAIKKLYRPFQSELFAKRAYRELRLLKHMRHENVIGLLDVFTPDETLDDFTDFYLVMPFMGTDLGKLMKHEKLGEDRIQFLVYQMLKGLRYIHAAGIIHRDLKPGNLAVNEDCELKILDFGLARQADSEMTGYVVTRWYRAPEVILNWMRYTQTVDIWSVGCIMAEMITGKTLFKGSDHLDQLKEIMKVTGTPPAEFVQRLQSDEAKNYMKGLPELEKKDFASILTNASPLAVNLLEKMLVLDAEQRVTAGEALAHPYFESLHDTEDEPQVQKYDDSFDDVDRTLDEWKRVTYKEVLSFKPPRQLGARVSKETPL

[2] = target: SRSF protein kinase 1 (Homo sapiens) (UniProt Q96SB4); conditions: at 0.1 µM
[3] = target: SRSF protein kinase 1 (Homo sapiens) (UniProt Q96SB4); conditions: at 1 µM
[4] = target: Phosphatidylinositol 4,5-bisphosphate 3-kinase catalytic subunit alpha isoform (Homo sapiens) (UniProt P42336); conditions: at 0.1 µM
[5] = target: Phosphatidylinositol 4,5-bisphosphate 3-kinase catalytic subunit alpha isoform (Homo sapiens) (UniProt P42336); conditions: at 1 µM
[6] = target: Phosphatidylinositol 4-kinase beta (Homo sapiens) (UniProt Q9UBF8); conditions: at 0.1 µM
[7] = target: Phosphatidylinositol 4-kinase beta (Homo sapiens) (UniProt Q9UBF8); conditions: at 1 µM
[8] = target: Sphingosine kinase 1 (Homo sapiens) (UniProt Q9NYA1); conditions: at 0.1 µM
[9] = target: Sphingosine kinase 1 (Homo sapiens) (UniProt Q9NYA1); conditions: at 1 µM
[10] = target: T2, Sphingosine kinase 2 (Homo sapiens) (UniProt Q9NRA0); conditions: at 0.1 µM
T2 sequence (whole entry): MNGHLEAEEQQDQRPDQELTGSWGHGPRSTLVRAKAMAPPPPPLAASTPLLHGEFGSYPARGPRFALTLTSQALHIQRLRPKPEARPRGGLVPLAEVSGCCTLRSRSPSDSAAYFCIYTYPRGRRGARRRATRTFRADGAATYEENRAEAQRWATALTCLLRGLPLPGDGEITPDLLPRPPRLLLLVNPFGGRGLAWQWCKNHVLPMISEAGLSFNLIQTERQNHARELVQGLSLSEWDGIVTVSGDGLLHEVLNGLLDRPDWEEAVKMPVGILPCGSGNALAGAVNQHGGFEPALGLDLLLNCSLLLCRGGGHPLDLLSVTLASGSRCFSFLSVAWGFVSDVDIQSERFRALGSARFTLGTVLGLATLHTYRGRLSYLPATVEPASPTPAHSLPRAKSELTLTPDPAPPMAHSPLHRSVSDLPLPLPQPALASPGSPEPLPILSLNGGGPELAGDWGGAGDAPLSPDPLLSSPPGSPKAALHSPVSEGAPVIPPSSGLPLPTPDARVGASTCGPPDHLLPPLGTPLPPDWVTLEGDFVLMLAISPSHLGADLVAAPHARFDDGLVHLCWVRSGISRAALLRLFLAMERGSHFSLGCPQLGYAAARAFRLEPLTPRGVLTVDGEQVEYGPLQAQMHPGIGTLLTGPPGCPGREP

[11] = target: T2, Sphingosine kinase 2 (Homo sapiens); conditions: at 1 µM
[12] = target: Casein kinase II subunit alpha (Homo sapiens) (UniProt P68400); conditions: at 0.1 µM
[13] = target: Casein kinase II subunit alpha (Homo sapiens) (UniProt P68400); conditions: at 1 µM
[14] = target: T3, Inhibitor of nuclear factor kappa-B kinase subunit alpha (Homo sapiens) (UniProt O15111); conditions: at 0.1 µM
T3 sequence (whole entry): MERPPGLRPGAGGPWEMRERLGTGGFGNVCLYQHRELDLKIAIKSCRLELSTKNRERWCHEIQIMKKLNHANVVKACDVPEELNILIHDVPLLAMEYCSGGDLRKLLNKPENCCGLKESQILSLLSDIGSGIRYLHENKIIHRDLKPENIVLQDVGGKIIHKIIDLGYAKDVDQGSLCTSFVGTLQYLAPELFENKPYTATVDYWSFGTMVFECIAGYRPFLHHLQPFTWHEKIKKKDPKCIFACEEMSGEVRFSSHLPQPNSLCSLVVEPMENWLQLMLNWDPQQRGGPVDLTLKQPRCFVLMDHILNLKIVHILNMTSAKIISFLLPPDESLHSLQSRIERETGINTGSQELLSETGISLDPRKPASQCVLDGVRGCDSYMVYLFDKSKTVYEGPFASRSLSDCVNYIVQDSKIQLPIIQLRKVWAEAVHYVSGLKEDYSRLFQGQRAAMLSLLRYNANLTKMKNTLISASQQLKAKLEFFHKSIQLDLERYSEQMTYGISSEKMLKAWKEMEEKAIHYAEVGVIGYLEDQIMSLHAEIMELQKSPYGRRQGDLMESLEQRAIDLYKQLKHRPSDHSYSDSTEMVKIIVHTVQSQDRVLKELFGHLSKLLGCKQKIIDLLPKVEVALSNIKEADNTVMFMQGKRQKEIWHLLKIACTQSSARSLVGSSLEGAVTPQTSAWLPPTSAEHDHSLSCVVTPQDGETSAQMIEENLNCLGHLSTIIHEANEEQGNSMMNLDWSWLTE

[15] = target: T3, Inhibitor of nuclear factor kappa-B kinase subunit alpha (Homo sapiens); conditions: at 1 µM
[16] = target: T4, Inhibitor of nuclear factor kappa-B kinase subunit beta (Homo sapiens) (UniProt O14920); conditions: at 0.1 µM
T4 sequence (whole entry): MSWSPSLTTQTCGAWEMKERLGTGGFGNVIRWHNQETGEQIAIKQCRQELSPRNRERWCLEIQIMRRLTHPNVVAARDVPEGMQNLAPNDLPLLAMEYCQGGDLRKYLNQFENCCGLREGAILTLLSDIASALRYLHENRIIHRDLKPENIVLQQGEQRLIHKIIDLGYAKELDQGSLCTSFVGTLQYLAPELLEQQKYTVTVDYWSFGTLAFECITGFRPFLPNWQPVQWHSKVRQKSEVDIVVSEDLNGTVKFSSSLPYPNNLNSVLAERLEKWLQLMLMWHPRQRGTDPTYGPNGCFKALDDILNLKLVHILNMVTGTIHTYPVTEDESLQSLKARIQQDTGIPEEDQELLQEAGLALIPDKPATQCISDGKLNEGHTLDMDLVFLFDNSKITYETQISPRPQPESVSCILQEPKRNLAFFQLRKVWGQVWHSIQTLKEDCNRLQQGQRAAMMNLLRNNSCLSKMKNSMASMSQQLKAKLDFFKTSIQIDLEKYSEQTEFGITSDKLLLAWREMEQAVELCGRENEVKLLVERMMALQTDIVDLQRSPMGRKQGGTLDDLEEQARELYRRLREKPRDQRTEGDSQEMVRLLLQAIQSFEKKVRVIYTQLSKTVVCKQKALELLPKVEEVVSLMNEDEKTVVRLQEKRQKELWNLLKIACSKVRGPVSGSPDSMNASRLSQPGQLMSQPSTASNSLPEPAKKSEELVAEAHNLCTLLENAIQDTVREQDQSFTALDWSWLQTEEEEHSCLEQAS

[17] = target: T4, Inhibitor of nuclear factor kappa-B kinase subunit beta (Homo sapiens); conditions: at 1 µM
[18] = target: T5, Inhibitor of nuclear factor kappa-B kinase subunit epsilon (Homo sapiens) (UniProt Q14164); conditions: at 0.1 µM;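 further: mean inhibition of IKKε reported, from the GSK PKIS dataset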
T5 sequence (whole entry): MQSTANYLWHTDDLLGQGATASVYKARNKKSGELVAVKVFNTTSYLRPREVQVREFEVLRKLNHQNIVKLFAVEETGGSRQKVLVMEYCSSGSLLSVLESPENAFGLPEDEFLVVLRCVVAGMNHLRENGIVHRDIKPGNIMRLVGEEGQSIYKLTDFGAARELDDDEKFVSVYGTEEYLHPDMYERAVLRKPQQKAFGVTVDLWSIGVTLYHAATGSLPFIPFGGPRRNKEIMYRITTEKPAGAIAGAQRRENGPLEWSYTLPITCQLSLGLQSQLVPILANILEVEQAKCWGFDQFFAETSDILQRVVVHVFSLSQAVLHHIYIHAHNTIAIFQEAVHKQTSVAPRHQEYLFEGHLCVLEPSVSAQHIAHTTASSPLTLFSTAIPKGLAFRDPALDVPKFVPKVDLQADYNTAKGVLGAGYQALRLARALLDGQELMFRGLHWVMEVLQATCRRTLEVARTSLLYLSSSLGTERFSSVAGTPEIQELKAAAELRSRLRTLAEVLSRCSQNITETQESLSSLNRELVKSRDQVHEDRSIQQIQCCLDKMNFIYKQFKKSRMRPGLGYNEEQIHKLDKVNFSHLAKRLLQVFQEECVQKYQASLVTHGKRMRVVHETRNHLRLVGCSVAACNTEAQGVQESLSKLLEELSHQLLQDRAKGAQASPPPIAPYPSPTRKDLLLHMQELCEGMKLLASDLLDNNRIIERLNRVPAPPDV

[19] = target: T6, Phosphatidylinositol 4,5-bisphosphate 3-kinase catalytic subunit delta isoform (Homo sapiens) (UniProt O00329); conditions: at 0.1 µM
T6 sequence (whole entry): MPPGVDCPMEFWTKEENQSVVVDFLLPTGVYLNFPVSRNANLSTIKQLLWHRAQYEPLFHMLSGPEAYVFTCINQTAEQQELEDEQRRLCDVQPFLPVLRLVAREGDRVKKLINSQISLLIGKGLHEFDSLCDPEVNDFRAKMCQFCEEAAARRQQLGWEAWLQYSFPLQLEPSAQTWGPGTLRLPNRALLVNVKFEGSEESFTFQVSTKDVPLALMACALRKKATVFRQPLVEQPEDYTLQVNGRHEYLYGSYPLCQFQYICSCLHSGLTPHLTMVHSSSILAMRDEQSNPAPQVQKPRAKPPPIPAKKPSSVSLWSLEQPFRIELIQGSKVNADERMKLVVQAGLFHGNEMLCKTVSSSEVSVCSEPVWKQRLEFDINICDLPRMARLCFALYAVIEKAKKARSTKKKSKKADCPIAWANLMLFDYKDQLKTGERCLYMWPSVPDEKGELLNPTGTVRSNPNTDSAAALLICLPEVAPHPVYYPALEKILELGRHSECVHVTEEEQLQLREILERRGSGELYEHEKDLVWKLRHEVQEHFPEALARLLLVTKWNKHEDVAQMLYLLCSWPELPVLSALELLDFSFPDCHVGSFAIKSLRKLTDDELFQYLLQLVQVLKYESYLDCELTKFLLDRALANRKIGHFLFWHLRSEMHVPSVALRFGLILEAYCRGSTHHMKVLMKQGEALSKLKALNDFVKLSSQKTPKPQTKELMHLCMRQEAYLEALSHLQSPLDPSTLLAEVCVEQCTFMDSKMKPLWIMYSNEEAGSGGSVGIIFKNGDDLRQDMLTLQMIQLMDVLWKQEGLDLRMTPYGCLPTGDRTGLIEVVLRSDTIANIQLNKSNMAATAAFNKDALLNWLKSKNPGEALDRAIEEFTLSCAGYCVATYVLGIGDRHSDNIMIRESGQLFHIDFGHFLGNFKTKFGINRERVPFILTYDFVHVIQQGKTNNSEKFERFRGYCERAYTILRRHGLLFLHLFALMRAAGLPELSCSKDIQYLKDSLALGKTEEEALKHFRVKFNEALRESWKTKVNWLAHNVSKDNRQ

[20] = target: T6, Phosphatidylinositol 4,5-bisphosphate 3-kinase catalytic subunit delta isoform (Homo sapiens); conditions: at 1 µM

Sphingosine kinase 1 (Homo sapiens), sequence (Q9NYA1 whole entry): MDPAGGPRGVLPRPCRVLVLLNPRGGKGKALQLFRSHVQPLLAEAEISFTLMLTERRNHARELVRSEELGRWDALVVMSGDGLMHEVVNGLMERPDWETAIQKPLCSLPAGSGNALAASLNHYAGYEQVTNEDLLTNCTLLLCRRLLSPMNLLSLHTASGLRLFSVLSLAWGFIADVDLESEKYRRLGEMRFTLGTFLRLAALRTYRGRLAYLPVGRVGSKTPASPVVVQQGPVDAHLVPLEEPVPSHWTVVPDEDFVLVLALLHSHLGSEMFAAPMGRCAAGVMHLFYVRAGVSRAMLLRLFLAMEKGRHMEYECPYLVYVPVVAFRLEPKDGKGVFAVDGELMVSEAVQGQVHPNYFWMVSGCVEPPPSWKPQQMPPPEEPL
SRSF protein kinase 1 (Homo sapiens), sequence (Q96SB4 whole entry, canonical isoform): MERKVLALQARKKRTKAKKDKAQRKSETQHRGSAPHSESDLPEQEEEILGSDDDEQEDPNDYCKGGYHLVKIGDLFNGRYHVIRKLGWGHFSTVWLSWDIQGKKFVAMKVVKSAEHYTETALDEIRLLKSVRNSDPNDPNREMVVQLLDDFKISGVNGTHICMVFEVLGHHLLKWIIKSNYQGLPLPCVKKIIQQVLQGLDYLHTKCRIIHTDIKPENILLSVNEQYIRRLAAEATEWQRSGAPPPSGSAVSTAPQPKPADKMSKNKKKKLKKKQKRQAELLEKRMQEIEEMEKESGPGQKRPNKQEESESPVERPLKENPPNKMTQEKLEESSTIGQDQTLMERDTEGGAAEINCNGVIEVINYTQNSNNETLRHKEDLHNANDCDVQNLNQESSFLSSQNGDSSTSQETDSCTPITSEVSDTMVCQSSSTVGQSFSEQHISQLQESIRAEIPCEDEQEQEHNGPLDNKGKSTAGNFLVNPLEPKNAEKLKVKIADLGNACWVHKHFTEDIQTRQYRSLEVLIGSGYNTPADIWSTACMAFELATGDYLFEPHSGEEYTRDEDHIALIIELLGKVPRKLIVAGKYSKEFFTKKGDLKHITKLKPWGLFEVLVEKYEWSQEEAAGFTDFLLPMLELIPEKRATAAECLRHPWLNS
Casein kinase II subunit alpha (Homo sapiens), sequence (P68400 whole entry, looked up): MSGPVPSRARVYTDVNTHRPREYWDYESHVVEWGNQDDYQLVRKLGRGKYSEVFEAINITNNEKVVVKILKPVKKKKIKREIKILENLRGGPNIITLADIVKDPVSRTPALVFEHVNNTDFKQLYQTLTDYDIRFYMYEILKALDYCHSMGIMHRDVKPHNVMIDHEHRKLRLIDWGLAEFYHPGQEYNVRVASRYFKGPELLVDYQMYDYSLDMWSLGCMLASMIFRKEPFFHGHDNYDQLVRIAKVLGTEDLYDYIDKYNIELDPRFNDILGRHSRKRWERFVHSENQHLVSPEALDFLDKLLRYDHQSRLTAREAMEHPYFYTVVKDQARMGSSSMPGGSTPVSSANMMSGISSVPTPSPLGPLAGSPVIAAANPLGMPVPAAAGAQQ
Phosphatidylinositol 4-kinase beta (Homo sapiens), sequence (Q9UBF8 2-816 limits assumed): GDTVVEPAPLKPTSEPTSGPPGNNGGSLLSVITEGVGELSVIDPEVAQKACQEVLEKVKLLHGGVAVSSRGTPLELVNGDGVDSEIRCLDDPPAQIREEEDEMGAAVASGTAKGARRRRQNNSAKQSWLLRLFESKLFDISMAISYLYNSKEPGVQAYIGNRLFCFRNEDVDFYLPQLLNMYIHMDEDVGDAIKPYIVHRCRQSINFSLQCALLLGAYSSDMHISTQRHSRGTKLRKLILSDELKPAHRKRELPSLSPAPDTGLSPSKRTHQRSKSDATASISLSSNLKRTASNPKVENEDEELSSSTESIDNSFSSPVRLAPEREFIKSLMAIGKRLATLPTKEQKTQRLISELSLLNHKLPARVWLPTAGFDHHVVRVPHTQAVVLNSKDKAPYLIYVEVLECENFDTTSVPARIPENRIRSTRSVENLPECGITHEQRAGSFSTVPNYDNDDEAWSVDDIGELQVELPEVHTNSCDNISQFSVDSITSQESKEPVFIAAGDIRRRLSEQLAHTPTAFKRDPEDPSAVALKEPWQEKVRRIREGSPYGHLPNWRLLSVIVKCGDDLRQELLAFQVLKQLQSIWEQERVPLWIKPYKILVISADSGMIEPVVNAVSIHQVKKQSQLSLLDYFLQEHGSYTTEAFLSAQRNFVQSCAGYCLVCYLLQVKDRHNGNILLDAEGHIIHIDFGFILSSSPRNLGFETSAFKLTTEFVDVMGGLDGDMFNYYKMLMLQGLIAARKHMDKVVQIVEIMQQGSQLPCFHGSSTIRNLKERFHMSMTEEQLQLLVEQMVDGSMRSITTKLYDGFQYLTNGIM
Phosphatidylinositol 4,5-bisphosphate 3-kinase catalytic subunit alpha isoform (Homo sapiens), sequence (P42336 whole entry, canonical isoform): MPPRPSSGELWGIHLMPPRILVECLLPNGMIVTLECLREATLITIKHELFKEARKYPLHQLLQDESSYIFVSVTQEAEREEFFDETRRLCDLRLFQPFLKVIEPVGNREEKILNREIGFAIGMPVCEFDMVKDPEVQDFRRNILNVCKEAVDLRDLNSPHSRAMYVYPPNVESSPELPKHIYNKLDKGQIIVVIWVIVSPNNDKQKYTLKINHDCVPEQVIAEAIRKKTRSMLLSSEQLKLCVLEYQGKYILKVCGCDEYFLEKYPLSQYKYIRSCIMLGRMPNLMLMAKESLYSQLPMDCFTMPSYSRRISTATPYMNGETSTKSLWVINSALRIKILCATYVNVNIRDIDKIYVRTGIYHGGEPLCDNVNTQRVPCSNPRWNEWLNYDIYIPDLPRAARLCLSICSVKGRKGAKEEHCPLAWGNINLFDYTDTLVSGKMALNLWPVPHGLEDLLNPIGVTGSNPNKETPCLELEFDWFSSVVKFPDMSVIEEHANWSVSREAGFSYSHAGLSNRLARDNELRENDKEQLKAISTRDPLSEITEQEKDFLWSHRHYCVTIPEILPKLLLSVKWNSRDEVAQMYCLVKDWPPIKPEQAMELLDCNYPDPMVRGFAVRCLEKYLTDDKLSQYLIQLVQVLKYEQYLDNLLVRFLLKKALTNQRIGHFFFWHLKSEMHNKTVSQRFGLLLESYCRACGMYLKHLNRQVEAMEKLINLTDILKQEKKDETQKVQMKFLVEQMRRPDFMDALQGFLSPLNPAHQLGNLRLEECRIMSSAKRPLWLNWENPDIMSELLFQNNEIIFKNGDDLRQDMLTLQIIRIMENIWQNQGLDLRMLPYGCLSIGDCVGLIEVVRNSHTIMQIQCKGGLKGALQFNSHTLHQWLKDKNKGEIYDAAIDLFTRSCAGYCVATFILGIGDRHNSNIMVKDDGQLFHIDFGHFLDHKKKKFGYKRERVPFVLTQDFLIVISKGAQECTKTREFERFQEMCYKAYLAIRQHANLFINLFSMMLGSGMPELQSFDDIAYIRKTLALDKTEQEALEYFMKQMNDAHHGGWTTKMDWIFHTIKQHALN

SMILES: O=C1Nc2ccc(I)cc2C1=Cc1cc(Br)c(O)c(Br)c1
- inhibition [1]: 6.31%
- inhibition [2]: -3.87%
- inhibition [3]: -2.51%
- inhibition [4]: 6.08%
- inhibition [5]: 23.5%
- inhibition [6]: -3.41%
- inhibition [7]: 32.6%
- inhibition [8]: -1.83%
- inhibition [9]: 0.73%
- inhibition [10]: -0.66%
- inhibition [11]: 3.26%
- inhibition [12]: 4.28%
- inhibition [13]: 17.9%
- inhibition [14]: 1.76%
- inhibition [15]: 3.02%
- inhibition [16]: 1.64%
- inhibition [17]: 3.61%
- inhibition [18]: 10.2%

SMILES: N#Cc1ccc(Oc2nccc(-c3c(-c4ccc(F)cc4)ncn3C3CCNCC3)n2)cc1
- inhibition [2]: -3.52%
- inhibition [3]: -3.38%
- inhibition [4]: 5.16%
- inhibition [5]: 19.6%
- inhibition [19]: 2.8%
- inhibition [20]: 17.6%
- inhibition [6]: 1.26%
- inhibition [7]: 1.85%
- inhibition [8]: 0.59%
- inhibition [9]: 0.37%
- inhibition [10]: -1.27%
- inhibition [11]: -0.57%
- inhibition [13]: 4.89%
- inhibition [14]: 11.3%
- inhibition [15]: 4.73%
- inhibition [16]: 8.59%
- inhibition [17]: 5.99%
- inhibition [18]: 9.95%

SMILES: NC(=O)c1ccc(Oc2nccc(-c3c(-c4ccc(F)cc4)ncn3C3CCNCC3)n2)cc1
- inhibition [2]: -2.65%
- inhibition [3]: -1.89%
- inhibition [4]: 6.13%
- inhibition [5]: 8.85%
- inhibition [19]: 0.53%
- inhibition [20]: 5.87%
- inhibition [6]: 2.26%
- inhibition [7]: 2.71%
- inhibition [8]: 2.48%
- inhibition [9]: 2.16%
- inhibition [10]: 0.71%
- inhibition [11]: 0.08%
- inhibition [12]: 2.95%
- inhibition [13]: 2.91%
- inhibition [14]: 5.54%
- inhibition [15]: 7.33%
- inhibition [16]: 7.24%
- inhibition [17]: 6.83%
- inhibition [18]: 8.54%

SMILES: CN(C)CCOc1ccc(-c2cc(-c3ccc4c(c3)CCC4=NO)c(-c3ccncc3)o2)cc1
- inhibition [1]: -0.32%
- inhibition [2]: -1.96%
- inhibition [3]: -0.37%
- inhibition [4]: -0.14%
- inhibition [5]: 1.74%
- inhibition [19]: 2.02%
- inhibition [20]: 6.39%
- inhibition [6]: 3.66%
- inhibition [7]: 2.02%
- inhibition [8]: -0.35%
- inhibition [9]: -2.32%
- inhibition [10]: -0.68%
- inhibition [11]: 0.96%
- inhibition [12]: -3%
- inhibition [13]: 0.33%
- inhibition [14]: -4.03%
- inhibition [16]: -1.54%
- inhibition [17]: -1.92%
- inhibition [18]: -1.86%
